Source: PubChem BioAssay AID720597 (Broad Institute, 2013)
Results with a measured potency or affinity are listed apart. Active and inactive are the calls of the source.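 The calls were made as follows: active = fitted half-maximal dose no more than twice the top valid tested dose, for compounds that lower signal; inconclusive = fit invalid, or curve flat with activity between -70 and -30; inactive = potency past limit, curve flat within ±30, or signal increasing.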

molecular target: NAD-dependent protein deacylase sirtuin-5, mitochondrial (Homo sapiens) (UniProt Q9NXA8); test: blockers of sirtuin-5 peptide desuccinylation – biochemical, fluorescence imaging, cherry-pick, set 6, dose response (AID 720597); conditions: Purified SirT5, succinyl-peptide-AMC/trypsin fluorescence; series mostly up to 15 µM;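 also: lower AMC signal can also come from blocking the trypsin step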
Sequence (Q9NXA8 whole entry, looked up): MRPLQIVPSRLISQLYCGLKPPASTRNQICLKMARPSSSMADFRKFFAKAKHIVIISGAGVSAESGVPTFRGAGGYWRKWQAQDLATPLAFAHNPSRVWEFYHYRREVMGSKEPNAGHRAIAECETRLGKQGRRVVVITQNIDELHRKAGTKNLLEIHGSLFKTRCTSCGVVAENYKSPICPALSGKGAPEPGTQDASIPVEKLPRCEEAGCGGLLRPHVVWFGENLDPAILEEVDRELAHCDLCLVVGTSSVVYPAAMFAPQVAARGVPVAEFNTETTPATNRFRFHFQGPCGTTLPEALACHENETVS

outcome, inactive:
C[C@@H]1CN([C@@H](C)CO)S(=O)(=O)c2ccc(C#C[C@@H](C)O)cc2O[C@@H]1CN(C)Cc1ccc(-c2ccccc2)cc1
CN(C)CCCNC(=O)C[C@H]1CC[C@H]2[C@@H](COC[C@H](O)CN2S(=O)(=O)c2ccc(F)cc2)O1
C[C@H]1CN([C@@H](C)CO)C(=O)c2cccc(NC(=O)c3ccncc3)c2O[C@@H]1CN(C)S(C)(=O)=O
C[C@@H]1CN([C@@H](C)CO)S(=O)(=O)c2ccc(C#Cc3cccc(F)c3)cc2O[C@H]1CN(C)S(=O)(=O)c1ccccc1F
COc1ccc(C#Cc2ccc([C@@H]3[C@@H](CO)N4C(=O)CN(C(=O)c5cccnc5)C[C@H]34)cc2)cc1
O=C(Cc1ccncc1)N[C@H]1CC[C@H](CCn2cc(-c3ccccc3F)nn2)O[C@@H]1CO
CCCNC(=O)N(C)C[C@H]1Oc2cc(C#CC(C)C)ccc2S(=O)(=O)N([C@H](C)CO)C[C@@H]1C
CC(C)CC#Cc1ccc2c(c1)O[C@H](CN(C)C(=O)C1CCCCC1)[C@@H](C)CN([C@@H](C)CO)S2(=O)=O
CNC[C@H]1Oc2c(NC(=O)c3ccc(-c4nccs4)cc3)cccc2C(=O)N([C@H](C)CO)C[C@H]1C
